In PubChem BioAssay (NCI):
About 83,000 compounds went through this panel and 20% of them were active in at least one assay; those are over-represented in the sample as a whole.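 Single-concentration screen, 48 h exposure, 96-well plates. Endpoint: percent growth. Below 10 = active.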 Calls of active or inactive are those of the source.

What was measured:
Assay in all cases: NCI-60 one-dose screen, 48 h (100 = growth as untreated, 0 = no growth, -100 = all killed)
Conditions in all cases: 10 µM unless noted
SK-MEL-2 melanoma = system: SK-MEL-2 melanoma
EKVX NSCLC = system: EKVX NSCLC
SN12C renal = system: SN12C renal
UO-31 renal = system: UO-31 renal
TK-10 renal = system: TK-10 renal
ACHN renal = system: ACHN renal
CAKI-1 renal = system: CAKI-1 renal
A498 renal = system: A498 renal
CCRF-CEM leukemia = system: CCRF-CEM leukemia
MOLT-4 leukemia = system: MOLT-4 leukemia
SR leukemia = system: SR leukemia
RPMI-8226 leukemia = system: RPMI-8226 leukemia
OVCAR-8 ovarian = system: OVCAR-8 ovarian
OVCAR-5 ovarian = system: OVCAR-5 ovarian
SK-OV-3 ovarian = system: SK-OV-3 ovarian
IGROV1 ovarian = system: IGROV1 ovarian
OVCAR-3 ovarian = system: OVCAR-3 ovarian
HS 578T breast = system: HS 578T breast
NCI/ADR-RES ovarian = system: NCI/ADR-RES ovarian
OVCAR-4 ovarian = system: OVCAR-4 ovarian

Measured: growth

COc1cccc(C(=O)O)c1OC
inactive: SK-MEL-2 melanoma 99.3% | EKVX NSCLC 91.9% | SN12C renal 96.6% | UO-31 renal 86.5% | TK-10 renal 96.2% | ACHN renal 93% | CAKI-1 renal 97.4% | A498 renal 97.4% | CCRF-CEM leukemia 107% | MOLT-4 leukemia 110% | SR leukemia 101% | RPMI-8226 leukemia 101% | OVCAR-8 ovarian 101% | OVCAR-5 ovarian 85.9% | SK-OV-3 ovarian 91.6% | IGROV1 ovarian 99.4% | OVCAR-3 ovarian 106% | HS 578T breast 88.9% | NCI/ADR-RES ovarian 99.4%

CCC(=O)Oc1ccc2ccccc2c1
inactive: SK-MEL-2 melanoma 95.2% | EKVX NSCLC 95.7% | SN12C renal 91% | UO-31 renal 71.6% | TK-10 renal 105% | ACHN renal 98.7% | CAKI-1 renal 91.2% | A498 renal 82.7% | CCRF-CEM leukemia 89.8% | MOLT-4 leukemia 99% | SR leukemia 106% | RPMI-8226 leukemia 100% | OVCAR-5 ovarian 103% | OVCAR-4 ovarian 101% | SK-OV-3 ovarian 98.9% | IGROV1 ovarian 106% | OVCAR-3 ovarian 108% | HS 578T breast 81% | NCI/ADR-RES ovarian 96.8%

CC1CC(C)S(=O)(=O)C1 (stereo not drawn)
inactive: SK-MEL-2 melanoma 112% | EKVX NSCLC 108% | SN12C renal 108% | UO-31 renal 101% | TK-10 renal 103% | ACHN renal 103% | CAKI-1 renal 106% | A498 renal 122% | CCRF-CEM leukemia 101% | MOLT-4 leukemia 91.3% | SR leukemia 97.9% | RPMI-8226 leukemia 109% | OVCAR-8 ovarian 92% | OVCAR-5 ovarian 108% | SK-OV-3 ovarian 120% | IGROV1 ovarian 118% | OVCAR-3 ovarian 111% | HS 578T breast 125% | NCI/ADR-RES ovarian 111%

Cc1ccccc1NC(=O)Oc1ccc(Cl)cc1C(=O)c1ccccc1
inactive: SK-MEL-2 melanoma 92.6% | EKVX NSCLC 96.8% | SN12C renal 88.2% | UO-31 renal 49.1% | TK-10 renal 113% | ACHN renal 88.1% | CAKI-1 renal 91.7% | A498 renal 107% | CCRF-CEM leukemia 96.5% | MOLT-4 leukemia 86.3% | SR leukemia 94.2% | OVCAR-8 ovarian 91.4% | OVCAR-5 ovarian 105% | OVCAR-4 ovarian 102% | SK-OV-3 ovarian 95.4% | IGROV1 ovarian 101% | OVCAR-3 ovarian 95.3% | HS 578T breast 84.3% | NCI/ADR-RES ovarian 97%

O=C(NCc1ccco1)Nc1cccc2c(NC(=O)NCc3ccco3)cccc12
inactive: SK-MEL-2 melanoma 78.2% [100 µM] | EKVX NSCLC 116% [100 µM] | SN12C renal 33.9% [100 µM] | UO-31 renal 103% [100 µM] | TK-10 renal 131% [100 µM] | ACHN renal 106% [100 µM] | CAKI-1 renal 100% [100 µM] | A498 renal 110% [100 µM] | CCRF-CEM leukemia 44.7% [100 µM] | MOLT-4 leukemia 59.1% [100 µM] | SR leukemia 69.4% [100 µM] | RPMI-8226 leukemia 33.9% [100 µM] | OVCAR-5 ovarian 66.4% [100 µM] | SK-OV-3 ovarian 111% [100 µM] | IGROV1 ovarian 66.3% [100 µM] | OVCAR-3 ovarian 97.5% [100 µM] | HS 578T breast 88.2% [100 µM] | NCI/ADR-RES ovarian 103% [100 µM]
active: OVCAR-8 ovarian -73.4% [100 µM]

Cn1c(=O)[nH]c2ccccc2c1=O
inactive: SK-MEL-2 melanoma 111% | EKVX NSCLC 71.6% | SN12C renal 96.4% | UO-31 renal 95.5% | TK-10 renal 94.3% | ACHN renal 105% | CAKI-1 renal 85.3% | A498 renal 129% | CCRF-CEM leukemia 108% | MOLT-4 leukemia 122% | SR leukemia 100% | OVCAR-5 ovarian 123% | OVCAR-4 ovarian 110% | SK-OV-3 ovarian 108% | IGROV1 ovarian 111% | OVCAR-3 ovarian 112% | NCI/ADR-RES ovarian 102%

Nc1nc2nnc(-c3ccccc3)c(-c3ccccc3)n2n1
active: SK-MEL-2 melanoma -2.91%
inactive: EKVX NSCLC 92.8% | SN12C renal 94.7% | UO-31 renal 106% | TK-10 renal 121% | ACHN renal 98.1% | CAKI-1 renal 96.2% | A498 renal 87.4% | CCRF-CEM leukemia 102% | MOLT-4 leukemia 103% | RPMI-8226 leukemia 50.7% | OVCAR-8 ovarian 101% | OVCAR-5 ovarian 86.3% | OVCAR-4 ovarian 101% | SK-OV-3 ovarian 102% | IGROV1 ovarian 127% | OVCAR-3 ovarian 185% | HS 578T breast 88.9% | NCI/ADR-RES ovarian 97.2%

CC(=O)N(C)N=Nc1ccc(C)cc1
inactive: SK-MEL-2 melanoma 101% | EKVX NSCLC 101% | SN12C renal 100% | UO-31 renal 81.6% | TK-10 renal 92.7% | ACHN renal 108% | CAKI-1 renal 98.6% | A498 renal 100% | CCRF-CEM leukemia 95.6% | MOLT-4 leukemia 112% | RPMI-8226 leukemia 102% | OVCAR-8 ovarian 112% | OVCAR-5 ovarian 83.1% | OVCAR-4 ovarian 102% | SK-OV-3 ovarian 110% | IGROV1 ovarian 152% | OVCAR-3 ovarian 103% | HS 578T breast 95.1% | NCI/ADR-RES ovarian 99.1%

COc1ccc(-c2csc(NC(=O)Nc3nc(-c4ccc(OC)cc4)cs3)n2)cc1
inactive: SK-MEL-2 melanoma 116% | EKVX NSCLC 72.3% | SN12C renal 93.6% | UO-31 renal 75.4% | TK-10 renal 99.8% | ACHN renal 90.1% | CAKI-1 renal 81.5% | A498 renal 96.3% | CCRF-CEM leukemia 76% | MOLT-4 leukemia 34.8% | SR leukemia 60.2% | OVCAR-8 ovarian 70.3% | OVCAR-4 ovarian 79% | SK-OV-3 ovarian 116% | IGROV1 ovarian 92.4% | OVCAR-3 ovarian 81.9% | HS 578T breast 105% | NCI/ADR-RES ovarian 79.2%
